We go through 14 compounds from PubChem BioAssay (Tox21).

Inconclusive results are not listed. A call without a number means that no potency is given here. The source made the active and inactive calls. Calls follow the shape of the dose curve; as a rule, active = well fitted cell-killing curve with a large enough effect in the repeat runs; inconclusive = weak or mixed curves, or effect the other way; inactive = flat fitted curve, though single readings scatter.
Potency is read from the fitted curve at half-maximal effect.

A short description of this assay: Nuclear factor erythroid 2-related factor 2/antioxidant responsive element (Nrf2/ARE) small molecule agonists: qHTS cell viability counter screen in human keratinocytes (AID 1919968). Also: nearly all actives have a fitted effect of over 55% in size. Conditions: KeratinoSens HaCaT ARE cells viability, CellTiter-Fluor, 24 h; series mostly up to 92.4 µM. A digest of the protocol: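 Measured as CellTiter-Fluor fluorescence, this readout tracks cytotoxicity in the same wells as the ARE-luciferase screen. HaCaT reporter cells (1,500/well) received compounds after a 5 h pre-incubation and were exposed for 23 h.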
In general terms: Quantitative high-throughput screening tests each substance at several concentrations.
As for `COc1ccc2c(c1OC)C(=O)O[C@@H]2[C@H]1c2cc3c(cc2CCN1C)OCO3`, the Potency result was “inactive”.

On to `CC(C)(c1ccc(OCC2CO2)cc1)c1ccc(OCC2CO2)cc1` (centres undefined), for which the Potency was 49.2 µM (active).

Consider `C=CCCl`, for which the Potency result was “inactive”.

For `C/C(=N\NC(=O)Nc1cc(F)cc(F)c1)c1ncccc1C(=O)O`, the Potency entry is “inactive”.

As for `C=CCOC(N)=O`, the Potency result was “inactive”.

Take `COC(=O)NC(=S)Nc1ccccc1NC(=S)NC(=O)OC`: the Potency result is “inactive”.

Take `Cc1ccc2c(c1N)C(=O)c1ccccc1C2=O`: the Potency entry is “inactive”.

With `COP(=O)(OC)C(O)C(Cl)(Cl)Cl` (centres undefined), the Potency result is “inactive”.

Regarding `CN(C)N`, the Potency result was “inactive”.

On to `O=C(O)C(Br)Br`, for which the Potency entry is “inactive”.

Consider `c1ccc(P(c2ccccc2)c2ccccc2)cc1`, for which the Potency result was “inactive”.

In the case of `CN(C)CCC#N`, the Potency result is “inactive”.

Regarding `c1ccc2c(c1)sc1ccccc12`, the Potency result was “inactive”.

For `CCBr`, the Potency entry was “inactive”.
